Test [1] can be described thus: yeast TOR pathway RPL19A-GFP modulators, primary screen, cell-based, S. cerevisiae, multiplex flow cytometry (AID 1862; in the data active means percent of DMSO control GFP below about 86%;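 further: lower values mimic rapamycin by blocking the RPL19A rise seen in DMSO cells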). Particulars: S. cerevisiae RPL19A-GFP strain, flow cytometry fluorescence, 3 h; at 10 µM; stronger effect = lower value.
Test [2] in a line: modulators of CIT2-GFP expression in yeast, primary screen, S. cerevisiae, GFP fusion, multiplex flow cytometry (AID 1870;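 active means percent response above a set limit, the screen-wide mean plus 3 SD, cut at about 130% in these data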;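 further: barcoded CIT2-GFP strain pooled with four other GFP strains with rapamycin as positive control; median GFP fluorescence per well over plate mean of DMSO wells so 100% = DMSO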). Particulars: 3 h, at 10 µM, stronger effect = higher value.
The nature of test [3]: modulators of AGP1-GFP expression in yeast TOR pathway, primary screen, cell-based, multiplex flow cytometry, S. cerevisiae (AID 1887;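 active means GFP signal above the screen-wide mean plus 3 SD, that is over about 124.5% of the solvent control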;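 further: AGP1-GFP fusion strain of S. cerevisiae within a five-strain barcoded multiplex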). The conditions noted are these: 3 h, at 10 µM, stronger effect = higher value.
Test [4] in a line: inhibitors of CD8+ T cell-vesicle binding, pilot screen, LFA-1/ICAM-1 modulator project, MLPCN validation set, flow cytometry (AID 2523;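 active means response below a set limit, under 55% cells CD8-positive and vesicle-bound, and CD8 cells' 90th-percentile brightness under 279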;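 on vesicle binding response: mean PE anti-B7-1 fluorescence of CD8+ cells relative to row control; 100% = QL9-loaded vesicles with DMSO vehicle in the same plate row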). The conditions noted are these: 2C mouse CD8+ T cells, at 7 µM, stronger effect = lower value; double positive events: measured here: CD8+/vesicle+ event percentage.
Test [5] concerns the target Integrin beta-1 (Homo sapiens) + Integrin alpha-4 (Homo sapiens) (UniProt P13612+P05556). The test can be described thus: inhibition of HUTS-21 binding to VLA-4, pilot screen, VLA-4 allosteric modulator project, U937 cells, HUTS-21 mAb, flow cytometry, validation set (AID 2674;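 active means inhibition above 50%, about 3 SD of the validation set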;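 further: antibody binding induced by the VLA-4 ligand LDV present at three times its Kd; 0% = LDV ligand with antibody and no compound and 100% = antibody without LDV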). The conditions noted are these: HUTS-21 LIBS mAb binding, at 6.7 µM, stronger effect = higher value, binding induced by LDV ligand.

Test [6] is described as follows: superoxide lowering in aged yeast cells, pilot screen, validation compound set (AID 2706;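 active means superoxide response below 65% of plate, a cut near 3 SD across the whole screen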;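 further: yeast exposed to compound for one week at 30 degrees C before staining; 100% = mean of all compound wells on the same plate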). The conditions noted are these: S. cerevisiae aging, superoxide DHE fluorescence; at 10 µM, stronger effect = lower value.
Test [7] addresses Beta-adrenergic receptor kinase 1 (Homo sapiens) (UniProt P25098). Kind of test: GRK2 binders displacing RNA aptamer, biochemical, validation, human GRK2, bead flow cytometry (AID 488806). The conditions noted are these: bead-bound GRK2, FAM-aptamer displacement, at 10 µM, stronger effect = higher value.
Test [8] addresses Beta-2 adrenergic receptor (Homo sapiens) (UniProt P07550). The test can be described thus: beta2AR agonists driving receptor internalization, pilot screen, cell-based, FAP fluorogen, flow cytometry, validation set (AID 504459;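 active means percent response above 42, roughly 3 SD of non-fluorescent test compounds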;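 further: agonist-driven loss of surface beta2AR via internalization measured by FAP dye flow cytometry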). The conditions noted are these: Am2.2-beta2AR cells, FAP surface receptor flow cytometry; at 10 µM; stronger effect = higher value.
For test [9], the target named is AP-2 complex subunit beta (Homo sapiens) (UniProt P63010). The test can be described thus: inhibitors of arrestin peptide binding to AP2, pilot screen, biochemical, validation set, GST-AP2 beads, flow cytometry (AID 504541;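 active means inhibition above 54%, about 3 SD of non-fluorescent compounds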;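 further: AP2 carries R879A mutation and is captured from E. coli lysate; bead-bound FITC arrestin peptide fluorescence measuring arrestin peptide binding to AP2; 0% = DMSO wells and 100% = excess unlabeled arrestin peptide control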). The conditions noted are these: FITC arrestin peptide, at 10 µM, stronger effect = higher value, AP2 beta2 appendage fragment, R879A mutant.
Chain of AP-2 complex subunit beta (Homo sapiens) (P63010 whole entry, looked up, the tested form may be a part, one chain of several): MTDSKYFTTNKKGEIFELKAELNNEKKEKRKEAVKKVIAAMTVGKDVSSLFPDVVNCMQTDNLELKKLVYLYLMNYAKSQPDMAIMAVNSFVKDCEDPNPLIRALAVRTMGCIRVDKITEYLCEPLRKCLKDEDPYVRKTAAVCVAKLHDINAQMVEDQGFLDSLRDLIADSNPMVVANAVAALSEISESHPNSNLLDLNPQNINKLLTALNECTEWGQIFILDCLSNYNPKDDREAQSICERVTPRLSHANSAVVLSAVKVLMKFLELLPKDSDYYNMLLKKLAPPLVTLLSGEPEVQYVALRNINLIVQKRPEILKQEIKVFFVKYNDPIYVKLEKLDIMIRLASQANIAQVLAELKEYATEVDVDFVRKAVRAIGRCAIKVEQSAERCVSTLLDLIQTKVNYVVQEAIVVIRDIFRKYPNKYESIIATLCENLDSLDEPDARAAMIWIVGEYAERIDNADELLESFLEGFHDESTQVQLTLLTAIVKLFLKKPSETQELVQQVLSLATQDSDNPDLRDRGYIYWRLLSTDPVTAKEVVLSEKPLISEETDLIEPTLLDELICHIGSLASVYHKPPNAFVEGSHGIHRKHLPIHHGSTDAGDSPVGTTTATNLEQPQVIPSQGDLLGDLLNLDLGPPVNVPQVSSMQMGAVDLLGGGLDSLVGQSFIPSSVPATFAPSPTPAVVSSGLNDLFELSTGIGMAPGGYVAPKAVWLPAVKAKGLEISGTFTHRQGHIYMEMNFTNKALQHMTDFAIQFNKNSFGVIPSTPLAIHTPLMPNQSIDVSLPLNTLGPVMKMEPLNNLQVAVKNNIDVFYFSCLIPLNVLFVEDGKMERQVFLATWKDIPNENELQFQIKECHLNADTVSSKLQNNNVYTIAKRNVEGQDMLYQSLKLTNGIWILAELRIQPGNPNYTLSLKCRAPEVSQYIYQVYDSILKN
Test [10] can be described thus: yeast V-ATPase proton transport modulators, S. cerevisiae, pHLuorin, HTS validation (AID 504600; in the data active means response above about 15%;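 further: plate controls were DMSO for no effect and reference compound for full effect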). Particulars: S. cerevisiae pHLuorin cytosolic pH, at 10 µM, stronger effect = higher value.
Test [11] deals with anti-desmoglein-3 scFv antibody binding to human DSG3. The test can be described thus: inhibitors of anti-DSG3 scFv binding to DSG3, pilot screen, biochemical, validation compound set, bead-based, flow cytometry (AID 588368;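 active means binding below the plate cutoff, the plate median minus 3 SD, with a reading above zero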;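 further: signal is the median channel fluorescence of bead-bound GFP antibody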). Particulars: Protein G beads, DSG3-Fc, scFv-GFP binding, at 10 µM, stronger effect = lower value.
Test [12] in a line: inhibitors of fungal efflux pumps CDR1, CDR2, MDR1, pilot screen, validation compound set, multiplex, phenotypic (AID 588506;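 active means efflux inhibition above 0.42, the validation set average plus 4 SD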;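 further: Nile Red retained in cells so higher fluorescence means more efflux inhibition; 0 = negative control wells and 1 = enniatin B 25 µM full block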). The conditions noted are these: S. cerevisiae pump-expressing triplex, Nile Red efflux flow cytometry; at 10 µM; stronger effect = higher value; the pumps come from Candida albicans.
The target of test [13] is ATP-binding cassette sub-family B member 6 (Homo sapiens) (UniProt Q9NP58). The test can be described thus: ABCB6 transporter inhibitors, pilot screen, K562-ABCB6 cells, flow cytometry, validation set (AID 588550;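 active means inhibition above the screen-wide mean plus 3 SD, about 51%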;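 further: 0% = DMSO wells and 100% = benzethonium chloride 70 µM positive control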). Particulars: K562-ABCB6 porphyrin accumulation, 1 h, at 10 µM, stronger effect = higher value.
Chain of ATP-binding cassette sub-family B member 6 (Homo sapiens) (Q9NP58 whole entry, looked up): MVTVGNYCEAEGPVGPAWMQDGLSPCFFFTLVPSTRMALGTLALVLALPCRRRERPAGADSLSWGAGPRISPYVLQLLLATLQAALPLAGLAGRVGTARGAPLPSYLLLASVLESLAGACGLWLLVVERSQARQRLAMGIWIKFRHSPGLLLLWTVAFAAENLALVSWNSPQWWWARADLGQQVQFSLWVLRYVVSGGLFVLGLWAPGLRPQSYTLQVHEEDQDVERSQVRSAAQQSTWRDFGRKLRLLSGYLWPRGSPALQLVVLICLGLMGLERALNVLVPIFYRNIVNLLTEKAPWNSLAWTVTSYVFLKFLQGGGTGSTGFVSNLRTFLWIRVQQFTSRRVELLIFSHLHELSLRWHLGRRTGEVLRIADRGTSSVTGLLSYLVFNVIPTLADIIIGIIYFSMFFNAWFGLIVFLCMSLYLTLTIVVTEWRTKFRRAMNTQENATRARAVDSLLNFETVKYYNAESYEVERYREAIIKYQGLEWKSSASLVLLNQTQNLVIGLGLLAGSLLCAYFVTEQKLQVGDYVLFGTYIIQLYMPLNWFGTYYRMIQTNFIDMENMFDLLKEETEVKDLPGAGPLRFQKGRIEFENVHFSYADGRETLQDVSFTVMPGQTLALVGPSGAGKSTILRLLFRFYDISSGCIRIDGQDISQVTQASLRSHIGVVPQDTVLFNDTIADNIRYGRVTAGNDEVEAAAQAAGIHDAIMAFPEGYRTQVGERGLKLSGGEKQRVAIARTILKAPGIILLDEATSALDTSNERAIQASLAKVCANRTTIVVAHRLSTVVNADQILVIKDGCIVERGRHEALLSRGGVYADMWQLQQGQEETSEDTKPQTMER
Test [14] in a line: promoters of myeloid differentiation in arrested cells, primary screen, cell-based, GFP/MAC1 double positive, flow cytometry, validation set (AID 588685;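 active means differentiation response of at least 50%, scaled between solvent and reference control, from cells with both markers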;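 further: compound exposure lasts four days before antibody staining and flow analysis; 0% = DMSO wells and 100% = 5 µM fulvestrant positive control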). Particulars: ER-HoxA9 marrow cells, stronger effect = higher value, normalized: vehicle 0, fulvestrant 100.
Test [15] in a line: modulators of LAP4-GFP expression in yeast, primary screen, S. cerevisiae, multiplex flow cytometry (AID 1873;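 active means GFP signal, as percent of the solvent control, above the screen mean plus 3 SD, about 149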). The conditions noted are these: 3 h, at 10 µM, stronger effect = higher value.
The nature of test [16]: modulators of MEP2-GFP levels in yeast, primary screen, S. cerevisiae, multiplex flow cytometry (AID 1867;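 active means GFP response, as percent of the DMSO control, above the screen-wide mean plus 3 SD, about 139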;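 further: median GFP channel fluorescence of barcode-gated MEP2-GFP cells measured by flow cytometry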). Particulars: S. cerevisiae MEP2-GFP strain, 3 h, at 10 µM, stronger effect = higher value, 100% means same as DMSO wells.

Records with an inconclusive call do not appear. Active and inactive are the calls of the source.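 How the source made its calls, unless noted: active means aptamer binding inhibition above 30%, about 3 SD of noise from non-fluorescent compounds; inactive means inhibition at or below 30%.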

The results in this text go back to PubChem BioAssay.

Chain of Beta-2 adrenergic receptor (Homo sapiens) (P07550 whole entry, looked up): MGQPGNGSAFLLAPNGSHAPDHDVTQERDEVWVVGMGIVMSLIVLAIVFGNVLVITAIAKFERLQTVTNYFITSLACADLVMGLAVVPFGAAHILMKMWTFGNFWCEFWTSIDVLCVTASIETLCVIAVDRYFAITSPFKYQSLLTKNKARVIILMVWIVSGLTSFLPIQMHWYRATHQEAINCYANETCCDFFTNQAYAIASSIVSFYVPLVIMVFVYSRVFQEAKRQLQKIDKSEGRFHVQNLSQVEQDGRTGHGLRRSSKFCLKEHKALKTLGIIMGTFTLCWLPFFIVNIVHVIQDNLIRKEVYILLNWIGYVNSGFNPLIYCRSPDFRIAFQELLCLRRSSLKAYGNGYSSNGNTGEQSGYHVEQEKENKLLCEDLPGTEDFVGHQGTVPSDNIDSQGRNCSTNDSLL
Chain of Beta-adrenergic receptor kinase 1 (Homo sapiens) (P25098 whole entry, looked up): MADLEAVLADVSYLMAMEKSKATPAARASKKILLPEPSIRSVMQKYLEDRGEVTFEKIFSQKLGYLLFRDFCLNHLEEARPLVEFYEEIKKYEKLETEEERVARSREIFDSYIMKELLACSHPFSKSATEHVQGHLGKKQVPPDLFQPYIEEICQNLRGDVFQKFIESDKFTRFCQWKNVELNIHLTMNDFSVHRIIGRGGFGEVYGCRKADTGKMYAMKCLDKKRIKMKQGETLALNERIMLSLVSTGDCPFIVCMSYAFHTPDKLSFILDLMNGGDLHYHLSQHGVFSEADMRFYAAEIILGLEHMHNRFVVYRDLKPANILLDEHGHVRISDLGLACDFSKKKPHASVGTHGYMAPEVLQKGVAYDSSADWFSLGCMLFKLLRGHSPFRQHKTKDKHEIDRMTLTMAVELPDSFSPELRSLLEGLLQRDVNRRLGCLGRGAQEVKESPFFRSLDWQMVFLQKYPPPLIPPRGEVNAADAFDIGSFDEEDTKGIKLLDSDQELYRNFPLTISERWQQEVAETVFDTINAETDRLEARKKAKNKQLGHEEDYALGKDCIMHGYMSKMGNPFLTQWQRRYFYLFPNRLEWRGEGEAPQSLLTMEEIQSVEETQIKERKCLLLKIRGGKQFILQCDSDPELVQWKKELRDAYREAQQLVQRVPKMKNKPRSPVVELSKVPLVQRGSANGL
Chain of Integrin beta-1 (Homo sapiens) + Integrin alpha-4 (Homo sapiens) (P05556 whole entry, looked up): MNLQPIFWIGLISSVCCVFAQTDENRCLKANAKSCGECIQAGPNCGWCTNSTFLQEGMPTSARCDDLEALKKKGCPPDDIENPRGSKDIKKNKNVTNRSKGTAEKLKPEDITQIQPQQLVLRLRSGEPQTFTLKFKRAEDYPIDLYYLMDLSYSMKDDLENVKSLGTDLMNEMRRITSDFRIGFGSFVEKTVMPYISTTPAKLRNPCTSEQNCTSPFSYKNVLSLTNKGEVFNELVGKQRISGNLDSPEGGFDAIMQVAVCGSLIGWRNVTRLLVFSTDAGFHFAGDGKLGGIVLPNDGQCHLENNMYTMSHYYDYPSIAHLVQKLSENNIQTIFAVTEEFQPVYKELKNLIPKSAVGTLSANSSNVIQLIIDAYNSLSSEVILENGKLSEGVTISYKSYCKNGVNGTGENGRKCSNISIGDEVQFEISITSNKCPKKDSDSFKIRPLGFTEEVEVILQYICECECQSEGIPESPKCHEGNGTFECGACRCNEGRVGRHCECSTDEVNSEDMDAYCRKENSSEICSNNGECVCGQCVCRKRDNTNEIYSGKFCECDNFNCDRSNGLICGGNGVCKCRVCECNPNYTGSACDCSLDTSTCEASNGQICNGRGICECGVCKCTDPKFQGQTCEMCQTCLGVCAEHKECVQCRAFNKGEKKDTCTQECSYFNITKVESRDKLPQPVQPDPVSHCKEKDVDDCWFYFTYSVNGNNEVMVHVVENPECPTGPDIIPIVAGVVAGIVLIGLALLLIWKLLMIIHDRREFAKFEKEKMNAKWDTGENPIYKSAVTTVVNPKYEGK
Chain of Integrin beta-1 (Homo sapiens) + Integrin alpha-4 (Homo sapiens) (P13612 whole entry, looked up): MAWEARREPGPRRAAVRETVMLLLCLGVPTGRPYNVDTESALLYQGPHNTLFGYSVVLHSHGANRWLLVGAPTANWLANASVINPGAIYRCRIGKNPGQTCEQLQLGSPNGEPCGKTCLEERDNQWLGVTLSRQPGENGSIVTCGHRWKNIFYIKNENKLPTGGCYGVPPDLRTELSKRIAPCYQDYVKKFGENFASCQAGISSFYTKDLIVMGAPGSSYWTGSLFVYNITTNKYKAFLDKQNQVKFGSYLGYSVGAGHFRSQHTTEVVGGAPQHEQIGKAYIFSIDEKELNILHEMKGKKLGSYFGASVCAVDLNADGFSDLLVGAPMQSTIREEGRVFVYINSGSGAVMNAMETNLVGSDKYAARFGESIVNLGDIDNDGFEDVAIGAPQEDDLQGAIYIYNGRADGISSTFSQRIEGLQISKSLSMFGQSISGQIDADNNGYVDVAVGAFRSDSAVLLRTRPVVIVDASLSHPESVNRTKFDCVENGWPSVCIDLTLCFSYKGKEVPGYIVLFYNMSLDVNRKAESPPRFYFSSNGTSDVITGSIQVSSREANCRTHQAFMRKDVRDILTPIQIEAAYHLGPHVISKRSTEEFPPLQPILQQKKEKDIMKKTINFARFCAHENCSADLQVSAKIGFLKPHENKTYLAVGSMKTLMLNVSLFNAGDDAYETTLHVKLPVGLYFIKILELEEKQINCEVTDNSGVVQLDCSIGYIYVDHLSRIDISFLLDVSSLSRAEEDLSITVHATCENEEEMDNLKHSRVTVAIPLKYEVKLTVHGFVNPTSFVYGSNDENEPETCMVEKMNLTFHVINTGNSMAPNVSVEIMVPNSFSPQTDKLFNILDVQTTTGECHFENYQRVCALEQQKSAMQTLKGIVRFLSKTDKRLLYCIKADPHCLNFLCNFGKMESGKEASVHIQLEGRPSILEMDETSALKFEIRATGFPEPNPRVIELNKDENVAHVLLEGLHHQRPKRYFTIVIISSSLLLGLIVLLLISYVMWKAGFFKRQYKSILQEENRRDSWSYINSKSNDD

With `CC1CCCc2sc3ncn(N)c(=N)c3c21` (centres undefined), in test [1], the percent of DMSO control GFP was 103% (inactive). Moreover, the percent response of DMSO control in [2] was 105% (inactive). For the same compound, the GFP response, % of DMSO in [3] was 87.1% (inactive). The compound further came in with a double positive events in test [4] of 62.2%. In [4], the vesicle binding response was 246% (inactive). In addition, the values for the inhibition in test [5], in test [9] and in test [13] were -3.16% (inactive), -3.27% (inactive) and 7% (inactive), respectively. Further, the superoxide response (% of plate) in test [6] was 94.2% (inactive). The aptamer binding inhibition in test [7] is 4% (inactive). Moreover, the figures for the response in test [8] and in test [10] were 31.1% (inactive) and 3.56% (inactive), respectively. In test [11], the binding (% of control) is 98.2% (inactive). In [12], the efflux inhibition (fraction of control) was -0.24 (inactive). Also, the differentiation response in test [14] is -4% (inactive).
Take `CC1CNCCN1S(=O)(=O)c1cccc2cnccc12` (centres undefined): the percent of DMSO control GFP in test [1] was 95% (inactive). The percent response of DMSO control in test [2] is 104% (inactive). For the same compound, the GFP response vs DMSO in test [15] is 111% (inactive). Besides, the GFP response, % of DMSO in test [3] is 91.3% (inactive). In addition, the double positive events in [4] was determined as 62.9%. Moreover, the vesicle binding response in test [4] was 918% (inactive). The inhibition is 17.2% (inactive) in test [5], -9.84% (inactive) in [9] and 2% (inactive) in test [13]. Moreover, the superoxide response (% of plate) in test [6] is 91.3% (inactive). Moreover, the aptamer binding inhibition in test [7] is 3% (inactive). Besides, the response was -6.28% (inactive) in [8] and 1.37% (inactive) in test [10]. In addition, the binding (% of control) in [11] is 96.3% (inactive). In test [12], the efflux inhibition (fraction of control) is -0.07 (inactive). For the same compound, the differentiation response in test [14] was 14.9% (inactive).
For `O=C(CCCCCCCC(=O)c1ccccc1)c1ccccc1`, in [1], the percent of DMSO control GFP is 98.2% (inactive). Besides, in test [2], the percent response of DMSO control was 98.6% (inactive). Besides, the GFP response vs DMSO in test [15] was 105% (inactive). In addition, the GFP response, % of DMSO in test [3] is 96.9% (inactive). Besides, the double positive events in [4] was 62.1%. The vesicle binding response in [4] was 189% (inactive). The inhibition was -5.89% (inactive) in test [5], -3.86% (inactive) in test [9] and 7% (inactive) in test [13]. In addition, the superoxide response (% of plate) in test [6] is 95.3% (inactive). Besides, the aptamer binding inhibition in test [7] was 7% (inactive). Besides, the response was 9.71% (inactive) in test [8] and -4.73% (inactive) in test [10]. In [11], the binding (% of control) was 98.9% (inactive). For the same compound, the efflux inhibition (fraction of control) in [12] is -0.13 (inactive). In [14], the differentiation response is 5.6% (inactive).
Regarding `COc1cccc(N2CC(O)=C(c3nc4ccccc4c(=O)[nH]3)C2=N)c1`, in test [1], the percent of DMSO control GFP was 97.9% (inactive). For the same compound, the figures for the GFP response vs DMSO in [16] and in [15] were 130% (inactive) and 75.9% (inactive), respectively. The percent response of DMSO control in test [2] is 116% (inactive). The compound further gave a double positive events in test [4] of 58.4%. Also, the vesicle binding response in test [4] is 140% (inactive). The inhibition is 11.3% (inactive) in test [5], 2.43% (inactive) in test [9] and 14% (inactive) in test [13]. Moreover, the superoxide response (% of plate) in test [6] is 106% (inactive). In addition, the aptamer binding inhibition in [7] was 5% (inactive). Besides, the figures for the response in test [8] and in test [10] were 20.8% (inactive) and 8.28% (inactive), respectively. The binding (% of control) in test [11] is 103% (inactive). For the same compound, the efflux inhibition (fraction of control) in test [12] is -0.2 (inactive). The differentiation response in test [14] is 2.46% (inactive).
Take `COc1ccc(CN(C)CCc2ccccn2)cc1OC`: the percent of DMSO control GFP in test [1] is 104% (inactive). Besides, the percent response of DMSO control in test [2] was 102% (inactive). In addition, in [15], the GFP response vs DMSO is 74.3% (inactive). Also, in test [3], the GFP response, % of DMSO is 90.6% (inactive). The same compound came in with a double positive events in test [4] of 55.5%. In test [4], the vesicle binding response was 91.8% (inactive). The inhibition in test [5] was -15.4% (inactive); in test [9], -9.53% (inactive); in test [13], 2% (inactive). The superoxide response (% of plate) in test [6] is 95.8% (inactive). For the same compound, in [7], the aptamer binding inhibition was 3% (inactive). The response in test [8] was 6.81% (inactive); in test [10], 20.5% (active). Besides, in test [11], the binding (% of control) was 98.7% (inactive). In test [12], the efflux inhibition (fraction of control) is -0.03 (inactive). Besides, the differentiation response in [14] was -28% (inactive).
